Drawing on PubChem BioAssay (EPA / NIEHS), this text covers outcome and AC50 for ten compounds.

Results filed as inconclusive are left out. A structure can be active in one record and inactive in another. Activity calls are given as the source filed them. The calls were made as follows, unless noted: active = hit-call score of the fitted dose curve at least 0.9, where 1 is the maximum; inconclusive = response in the unintended direction; inactive = score below 0.9.

The target of assay [1] is Estrogen receptor beta (Homo sapiens) (UniProt Q92731). In words: OT_ER_ERbERb_1440: Odyssey Thera (OT) 24-hour HEK293T Protein-Complementation Assay for Estrogen Receptor-beta/-beta Homodimer (AID 2283380).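 Also: fluorescence gain from ER beta LBD homodimer complementation read by laser scanning cytometry; scored as signal increase over DMSO baseline for both agonists and antagonists.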 A digest of the protocol: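 HEK293T cells stably expressing human ER-beta LBD (aa 310-547) PCA homodimer pair, dosed 24 h; formaldehyde-fixed, Draq5-stained. Readout: increase in nuclear (agonist) or nuclear plus cytoplasmic (antagonist) fluorescence intensity versus DMSO, gain-of-signal fitting.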
Sequence of Estrogen receptor beta (Homo sapiens) (Q92731 whole entry, looked up, the tested form may be a part): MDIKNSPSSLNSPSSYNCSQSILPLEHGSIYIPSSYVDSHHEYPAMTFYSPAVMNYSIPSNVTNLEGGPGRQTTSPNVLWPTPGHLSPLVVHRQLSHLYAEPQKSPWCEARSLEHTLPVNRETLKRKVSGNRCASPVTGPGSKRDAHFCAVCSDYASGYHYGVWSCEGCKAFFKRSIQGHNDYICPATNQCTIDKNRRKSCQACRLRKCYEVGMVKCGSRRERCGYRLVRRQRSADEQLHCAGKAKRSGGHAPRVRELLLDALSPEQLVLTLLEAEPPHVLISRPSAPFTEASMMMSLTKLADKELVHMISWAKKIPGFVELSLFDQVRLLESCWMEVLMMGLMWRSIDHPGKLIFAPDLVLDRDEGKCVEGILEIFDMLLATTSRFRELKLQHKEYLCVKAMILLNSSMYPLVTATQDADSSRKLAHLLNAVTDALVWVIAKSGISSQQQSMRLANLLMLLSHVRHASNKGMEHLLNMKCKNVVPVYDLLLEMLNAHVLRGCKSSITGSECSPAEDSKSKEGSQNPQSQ

The target in assay [2] is Estrogen receptor (Homo sapiens) (UniProt P03372). In words: OT_ERa_GFPERaERE_0480: Odyssey Thera (OT) 8-hour HeLa Transcription Induction Assay for Estrogen Receptor (AID 2283381; active = hit-call score of the fitted dose curve at least 0.9, where 1 is the maximum; inactive = score below 0.9). In a few lines: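 HeLa cells expressing GFP reporter under estrogen response element, imaged 8 h after dosing. GFP induction quantified by high-content fluorescence microscopy image analysis; gain of signal fitted versus DMSO.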
Sequence of Estrogen receptor (Homo sapiens) (P03372 whole entry, looked up): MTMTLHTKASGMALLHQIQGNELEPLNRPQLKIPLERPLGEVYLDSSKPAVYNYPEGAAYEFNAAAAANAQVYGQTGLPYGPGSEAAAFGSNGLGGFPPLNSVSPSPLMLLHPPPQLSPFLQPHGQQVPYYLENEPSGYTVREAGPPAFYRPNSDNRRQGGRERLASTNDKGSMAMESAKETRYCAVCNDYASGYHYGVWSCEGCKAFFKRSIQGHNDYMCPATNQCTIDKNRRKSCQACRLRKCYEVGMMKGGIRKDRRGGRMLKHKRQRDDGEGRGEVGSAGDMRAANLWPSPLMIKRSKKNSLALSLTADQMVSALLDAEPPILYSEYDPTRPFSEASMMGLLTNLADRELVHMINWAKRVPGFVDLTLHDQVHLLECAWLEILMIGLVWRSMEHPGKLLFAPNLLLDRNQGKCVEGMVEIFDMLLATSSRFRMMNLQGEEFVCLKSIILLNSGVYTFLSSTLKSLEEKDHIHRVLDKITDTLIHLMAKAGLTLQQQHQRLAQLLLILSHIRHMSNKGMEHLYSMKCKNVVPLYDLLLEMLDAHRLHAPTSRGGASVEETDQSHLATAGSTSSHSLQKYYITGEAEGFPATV

The target is the same in assay [3]. The assay can be described thus: OT_ERa_GFPERaERE_0120: Odyssey Thera (OT) 2-hour HeLa Transcription Induction Assay for Estrogen Receptor (AID 2283382). A digest of the protocol:
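HeLa cells were dosed for 2 h, then GFP reporter induction was quantified by fluorescence microscopy with high-content image analysis. Gain of signal fitted against DMSO baseline.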

Assay [4] concerns the target Bile acid receptor (Homo sapiens) (UniProt Q96RI1). The assay can be described thus: OT_FXR_FXRSRC1_1440: Odyssey Thera (OT) 24-hour HEK293T Protein-Complementation Assay for Farnesoid X receptor/SRC-1 Co-activator (AID 2283384). In a few lines: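 HEK293T cells, 24 h after chemical dosing. FXR–SRC-1 coactivator interaction read as fluorescence from protein-fragment complementation of a split reporter. Gain of signal fitted against DMSO baseline.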

The target of assay [5] is Retinoic acid receptor RXR-alpha (Homo sapiens) (UniProt P19793). In words: OT_NURR1_NURR1RXRa_0480: Odyssey Thera (OT) 8-hour HEK293T Protein Complementation Assay for Nurr1/retinoid X receptor (RXR) (AID 2283385). A digest of the protocol: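 HEK293T cells expressing Nurr1 and RXRα fused to reporter fragments (protein-fragment complementation); fluorescence measured 8 h after dosing. Gain of signal fitted relative to DMSO.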
Sequence of Retinoic acid receptor RXR-alpha (Homo sapiens) (P19793 whole entry, looked up, the tested form may be a part): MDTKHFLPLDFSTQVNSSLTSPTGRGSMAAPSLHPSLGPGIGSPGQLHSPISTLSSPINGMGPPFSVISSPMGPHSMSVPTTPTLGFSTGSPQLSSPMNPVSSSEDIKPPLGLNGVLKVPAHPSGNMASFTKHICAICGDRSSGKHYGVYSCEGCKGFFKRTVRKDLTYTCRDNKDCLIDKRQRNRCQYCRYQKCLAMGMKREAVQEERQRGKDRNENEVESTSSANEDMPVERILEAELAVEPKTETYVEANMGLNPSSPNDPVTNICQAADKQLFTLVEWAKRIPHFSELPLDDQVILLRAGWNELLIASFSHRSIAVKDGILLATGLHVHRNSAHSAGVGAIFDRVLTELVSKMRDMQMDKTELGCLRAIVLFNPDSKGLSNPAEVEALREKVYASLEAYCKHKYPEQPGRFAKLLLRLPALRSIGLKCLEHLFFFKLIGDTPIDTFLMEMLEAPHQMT

For assay [6] the target is unchanged. In words: OT_NURR1_NURR1RXRa_1440: Odyssey Thera (OT) 24-hour HEK293T Protein Complementation Assay for Nurr1/retinoid X receptor (RXR) (AID 2283386). A digest of the protocol:
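HEK293T protein-fragment complementation of Nurr1 and RXRα fused to reporter fragments; compounds 24 h. Fluorescence gain from reconstituted reporter fitted versus DMSO.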

Read-out in assay [7]: Tumor necrosis factor receptor superfamily member 6 (Homo sapiens) (UniProt P25445)
The assay can be described thus: LTEA_HepaRG_FAS: Life Technologies and Expression Analysis (LTEA) Assay for Fas cell surface death receptor (FAS) using HepaRG (AID 2283447; active = hit-call score of the fitted dose curve at least 0.9, where 1 is the maximum; inactive = score below 0.9). The note with it: mRNA level, 48 h; actives raise or lower the signal. In a few lines: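 Differentiated human HepaRG cells, pre-cultured 48 h, were exposed in duplicate for 48 h to 8-point half-log concentrations (top 100 uM, 0.5% DMSO) in serum-free induction medium; FAS mRNA measured by qRT-PCR, normalized to ACTB/GAPDH/POLR2A, bidirectional fit versus DMSO.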

Read-out in assay [8]: Fatty acid synthase (Homo sapiens) (UniProt P49327)
In words: LTEA_HepaRG_FASN: Life Technologies and Expression Analysis (LTEA) Assay for Fatty Acid Synthase (FASN) using HepaRG (AID 2283448; active = hit-call score of the fitted dose curve at least 0.9, where 1 is the maximum; inactive = score below 0.9). As to conditions: mRNA level, 48 h; actives raise or lower the signal. A digest of the protocol:
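Differentiated HepaRG cells in serum-free induction medium exposed 48 h in duplicate to eight half-log concentrations, top 100 uM, 0.5% DMSO. FASN mRNA by qRT-PCR normalised to ACTB, GAPDH, POLR2A; bidirectional fit versus DMSO.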

The target in assay [9] is Agonist Androgen Response Element (ARE), AR (gene 367) (UniProt P10275). The assay can be described thus: OT_AR_ARELUC_AG_1440: Odyssey Thera (OT) 24-hour CHO-K1 Luciferase Assay for Agonist Androgen Response Element (ARE) (AID 2283379). In a few lines: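 Seed CHO-K1 cells; dose compounds for 24 h; add D-luciferin plus ATP in PBS; read luminescence. Signal increase relative to vehicle defines agonist activity, with at least 3 replicate wells per sample.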

Assay [10] addresses Peroxisome proliferator-activated receptor gamma (Homo sapiens) (UniProt P37231). In words: OT_PPARg_PPARgSRC1_0480: Odyssey Thera (OT) 8-hour Protein-Complementation Assay for Peroxisome Proliferator-activated Receptor Gamma / SRC-1 Co-activator (AID 2283387).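 Also: nuclear to cytoplasmic split Venus YFP fluorescence ratio reporting PPARg SRC-1 interaction.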 In a few lines: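 Protein-fragment complementation in HEK293T: Venus YFP halves (residues 1-158, 159-239, mutated to IFP1/IFP2) fused to PPARg/SRC-1. 8 h exposure; N/C ratio at 488 nm; DMSO negative control.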

The target is the same in assay [11]. The assay can be described thus: OT_PPARg_PPARgSRC1_1440: Odyssey Thera (OT) 24-hour Protein-Complementation Assay for Peroxisome Proliferator-activated Receptor Gamma/ SRC-1 Co-activator (AID 2283388).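 Also: nuclear to cytoplasmic ratio of reconstituted Venus YFP fluorescence in fixed imaged cells.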 In a few lines: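 Protein-fragment complementation between PPARg and coactivator SRC-1 was measured by fluorescence imaging in transiently transfected HEK293T cells after 24 h treatment. Signal was quantified as N/C ratio in the 488 nm channel, with DMSO as negative control.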

The nature of assay [12]: CEETOX_H295R_11DCORT: CeeTox H295R High-throughput Steroidogenesis Assay for 11-Deoxycortisol (11DCORT) (AID 2283432; active = hit-call score of the fitted dose curve at least 0.9, where 1 is the maximum; inactive = score below 0.9). The note with it: actives raise or lower the signal. In a few lines: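 Adrenal carcinoma line H295R, run per OECD 456 with minor changes, was forskolin-stimulated (10 uM, 48 h) before a 48 h chemical exposure at 0.1% DMSO. Secreted 11-deoxycortisol was quantified by HPLC-MS/MS.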

Assay [13] in a line: CEETOX_H295R_OHPREG: CeeTox H295R High-throughput Steroidogenesis Assay for OH-Pregnenolone (OHPREG) (AID 2283434; active = hit-call score of the fitted dose curve at least 0.9, where 1 is the maximum; inactive = score below 0.9). The note with it: actives raise or lower the signal. A digest of the protocol: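 Human adrenal H295R cells were prestimulated 48 h with 10 uM forskolin, then exposed 48 h to chemical in 0.1% DMSO. Medium 17alpha-hydroxypregnenolone was quantified by HPLC-MS/MS after MTBE extraction; bidirectional fitting versus DMSO baseline.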

Assay [14] is described as follows: CEETOX_H295R_OHPROG: CeeTox H295R High-throughput Steroidogenesis Assay for OH-Progesterone (OHPROG) (AID 2283435; active = hit-call score of the fitted dose curve at least 0.9, where 1 is the maximum; inactive = score below 0.9). As to conditions: actives raise or lower the signal. A digest of the protocol:
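H295R adrenal cells prestimulated 48 h with 10 uM forskolin, then exposed 48 h to chemical (0.1% DMSO final). 17alpha-hydroxyprogesterone in medium quantified by HPLC-MS/MS; bidirectional fit versus DMSO, with MTT viability measured in the same wells.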

Assay [15] in a line: CEETOX_H295R_ANDR: CeeTox H295R High-throughput Steroidogenesis Assay for Androstenedione (ANDR) (AID 2283436; active = hit-call score of the fitted dose curve at least 0.9, where 1 is the maximum; inactive = score below 0.9). The note with it: actives raise or lower the signal. In a few lines: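 H295R human adrenal cells (passages ≤10) were exposed to test chemicals for 48 h; androstenedione in medium was MTBE-extracted and quantified by HPLC-MS/MS against a 7-point standard curve. Bidirectional fitting used DMSO as baseline.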

Assay [16] in a line: CEETOX_H295R_CORTISOL: CeeTox H295R High-throughput Steroidogenesis Assay for Cortisol (AID 2283438; active = hit-call score of the fitted dose curve at least 0.9, where 1 is the maximum; inactive = score below 0.9;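 also: cortisol secreted into medium quantified by LC-MS/MS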). The note with it: actives raise or lower the signal. A digest of the protocol: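 Forskolin-primed H295R cells (10 uM, 48 h) treated 48 h with test chemical in 0.1% DMSO. Cortisol in medium quantified by MTBE extraction and HPLC-MS/MS; bidirectional fit vs DMSO, MTT viability in same wells.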

A short description of assay [17]: CEETOX_H295R_DOC: CeeTox H295R High-throughput Steroidogenesis Assay for DOC (AID 2283439; active = hit-call score of the fitted dose curve at least 0.9, where 1 is the maximum; inactive = score below 0.9). As to conditions: actives raise or lower the signal. A digest of the protocol:
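H295R cells prestimulated 48 h with 10 uM forskolin, then exposed 48 h to test chemical (0.1% DMSO final). Medium 11-deoxycorticosterone measured by HPLC-MS/MS after MTBE extraction; bidirectional fit vs DMSO, viability checked by MTT in same wells.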

A short description of assay [18]: CEETOX_H295R_PROG: CeeTox H295R High-throughput Steroidogenesis Assay for Progesterone (PROG) (AID 2283442; active = hit-call score of the fitted dose curve at least 0.9, where 1 is the maximum; inactive = score below 0.9;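 as to AC50: human H295R adrenal cells primed with 10 µM forskolin before dosing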). The note with it: actives raise or lower the signal. In a few lines: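 Steps: seed H295R cells and let them adhere overnight; prime 48 h with 10 uM forskolin; dose with compound in DMSO at 0.1% final for 48 h; extract medium steroids with MTBE; measure progesterone by LC-MS/MS. MTT viability was run in the same wells.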

Sequence of Bile acid receptor (Homo sapiens) (Q96RI1 whole entry, looked up, the tested form may be a part): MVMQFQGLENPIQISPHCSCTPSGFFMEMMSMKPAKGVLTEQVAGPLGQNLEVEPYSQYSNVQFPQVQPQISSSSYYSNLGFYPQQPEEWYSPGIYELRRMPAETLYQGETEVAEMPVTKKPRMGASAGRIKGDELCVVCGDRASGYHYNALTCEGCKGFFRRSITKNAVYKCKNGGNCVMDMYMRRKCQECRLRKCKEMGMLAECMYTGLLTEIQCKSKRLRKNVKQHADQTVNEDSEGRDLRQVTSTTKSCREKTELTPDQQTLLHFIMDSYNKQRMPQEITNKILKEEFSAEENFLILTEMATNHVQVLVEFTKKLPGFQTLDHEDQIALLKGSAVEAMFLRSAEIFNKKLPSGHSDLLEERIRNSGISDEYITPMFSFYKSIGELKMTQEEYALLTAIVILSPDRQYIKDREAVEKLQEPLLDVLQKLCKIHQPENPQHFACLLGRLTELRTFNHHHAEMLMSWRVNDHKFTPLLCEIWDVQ
Sequence of Peroxisome proliferator-activated receptor gamma (Homo sapiens) (P37231 whole entry, looked up, the tested form may be a part): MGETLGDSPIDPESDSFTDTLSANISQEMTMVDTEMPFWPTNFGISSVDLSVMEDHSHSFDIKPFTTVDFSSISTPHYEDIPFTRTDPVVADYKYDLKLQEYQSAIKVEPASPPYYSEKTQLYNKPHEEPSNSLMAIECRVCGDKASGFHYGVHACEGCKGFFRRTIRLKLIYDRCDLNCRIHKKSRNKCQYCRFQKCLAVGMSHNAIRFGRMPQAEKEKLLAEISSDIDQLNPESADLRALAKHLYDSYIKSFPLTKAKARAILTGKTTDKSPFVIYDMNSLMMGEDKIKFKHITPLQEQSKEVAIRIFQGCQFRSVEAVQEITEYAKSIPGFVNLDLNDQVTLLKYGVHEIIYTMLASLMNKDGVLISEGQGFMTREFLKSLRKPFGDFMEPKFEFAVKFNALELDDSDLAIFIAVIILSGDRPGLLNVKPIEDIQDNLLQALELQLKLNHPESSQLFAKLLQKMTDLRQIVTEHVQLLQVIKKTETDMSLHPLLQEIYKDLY
Sequence of Fatty acid synthase (Homo sapiens) (P49327 whole entry, looked up): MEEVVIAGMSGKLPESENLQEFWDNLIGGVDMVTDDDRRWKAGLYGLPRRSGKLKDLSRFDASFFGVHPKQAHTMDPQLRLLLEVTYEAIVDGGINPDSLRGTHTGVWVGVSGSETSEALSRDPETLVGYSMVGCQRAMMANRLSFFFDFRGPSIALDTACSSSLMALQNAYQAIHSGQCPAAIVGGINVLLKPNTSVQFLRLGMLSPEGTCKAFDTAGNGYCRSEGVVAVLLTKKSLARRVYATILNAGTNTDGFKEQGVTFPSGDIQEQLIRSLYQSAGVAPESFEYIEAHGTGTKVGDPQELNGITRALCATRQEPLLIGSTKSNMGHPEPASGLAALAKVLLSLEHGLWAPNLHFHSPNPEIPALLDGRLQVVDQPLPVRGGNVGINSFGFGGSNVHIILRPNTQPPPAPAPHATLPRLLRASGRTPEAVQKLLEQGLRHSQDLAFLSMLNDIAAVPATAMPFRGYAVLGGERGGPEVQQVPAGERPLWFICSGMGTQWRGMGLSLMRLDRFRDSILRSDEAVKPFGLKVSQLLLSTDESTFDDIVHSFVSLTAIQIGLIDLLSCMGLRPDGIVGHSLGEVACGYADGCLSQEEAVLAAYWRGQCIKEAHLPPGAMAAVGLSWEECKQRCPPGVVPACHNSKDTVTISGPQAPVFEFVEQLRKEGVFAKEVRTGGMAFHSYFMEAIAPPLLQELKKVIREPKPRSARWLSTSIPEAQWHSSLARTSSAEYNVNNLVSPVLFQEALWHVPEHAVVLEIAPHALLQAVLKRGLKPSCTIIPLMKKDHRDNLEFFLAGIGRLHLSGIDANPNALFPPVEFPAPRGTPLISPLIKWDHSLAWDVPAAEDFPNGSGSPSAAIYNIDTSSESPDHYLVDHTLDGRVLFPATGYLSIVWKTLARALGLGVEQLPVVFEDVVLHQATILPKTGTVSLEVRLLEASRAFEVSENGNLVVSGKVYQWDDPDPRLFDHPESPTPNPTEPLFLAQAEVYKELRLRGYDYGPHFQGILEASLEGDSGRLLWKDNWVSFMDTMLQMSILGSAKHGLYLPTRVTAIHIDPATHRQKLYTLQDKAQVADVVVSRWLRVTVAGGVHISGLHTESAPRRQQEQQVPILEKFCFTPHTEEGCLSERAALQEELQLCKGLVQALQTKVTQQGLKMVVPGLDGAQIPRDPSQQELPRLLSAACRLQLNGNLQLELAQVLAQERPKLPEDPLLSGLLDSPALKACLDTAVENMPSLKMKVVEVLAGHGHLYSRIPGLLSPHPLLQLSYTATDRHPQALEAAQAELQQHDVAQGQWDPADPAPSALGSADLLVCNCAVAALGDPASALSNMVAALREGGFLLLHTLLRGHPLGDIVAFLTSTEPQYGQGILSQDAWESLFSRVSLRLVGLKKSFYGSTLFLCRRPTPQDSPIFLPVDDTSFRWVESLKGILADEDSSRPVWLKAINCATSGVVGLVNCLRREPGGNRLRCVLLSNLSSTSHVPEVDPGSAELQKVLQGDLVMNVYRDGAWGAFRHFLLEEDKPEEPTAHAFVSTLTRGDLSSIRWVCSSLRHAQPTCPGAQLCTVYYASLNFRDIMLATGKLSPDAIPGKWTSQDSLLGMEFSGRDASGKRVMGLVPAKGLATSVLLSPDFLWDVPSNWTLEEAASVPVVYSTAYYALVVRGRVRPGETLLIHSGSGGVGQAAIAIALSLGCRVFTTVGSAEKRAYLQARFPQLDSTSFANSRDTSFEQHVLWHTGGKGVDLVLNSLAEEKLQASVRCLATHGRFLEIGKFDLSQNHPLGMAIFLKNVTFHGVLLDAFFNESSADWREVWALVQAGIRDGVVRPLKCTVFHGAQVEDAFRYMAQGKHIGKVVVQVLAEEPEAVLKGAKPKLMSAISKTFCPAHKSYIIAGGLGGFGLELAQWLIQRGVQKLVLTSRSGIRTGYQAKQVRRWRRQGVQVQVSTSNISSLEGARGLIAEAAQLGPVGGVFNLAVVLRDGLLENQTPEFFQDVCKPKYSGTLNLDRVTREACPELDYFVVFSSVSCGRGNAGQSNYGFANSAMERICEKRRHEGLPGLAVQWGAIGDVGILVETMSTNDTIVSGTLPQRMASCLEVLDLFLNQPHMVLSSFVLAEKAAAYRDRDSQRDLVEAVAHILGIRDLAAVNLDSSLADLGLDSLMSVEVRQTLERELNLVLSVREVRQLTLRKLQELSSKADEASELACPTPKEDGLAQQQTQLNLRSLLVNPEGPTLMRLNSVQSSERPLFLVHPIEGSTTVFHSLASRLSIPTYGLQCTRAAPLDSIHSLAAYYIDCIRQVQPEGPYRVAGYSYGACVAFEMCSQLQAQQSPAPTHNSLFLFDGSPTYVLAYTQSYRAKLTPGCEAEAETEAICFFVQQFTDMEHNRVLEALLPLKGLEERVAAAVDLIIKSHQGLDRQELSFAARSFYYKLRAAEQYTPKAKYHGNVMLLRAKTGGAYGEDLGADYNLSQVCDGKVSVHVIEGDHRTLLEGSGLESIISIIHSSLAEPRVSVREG

Turning to `Nc1nc(N)c2nc(CNc3ccc(C(=O)N[C@@H](CCC(=O)O)C(=O)O)cc3)cnc2n1`, the compound was called inactive in assay [1], in assay [2], in assay [3], in assay [4], in assay [5] and in [6]. The compound was classed as inactive in assay [7]. Moreover, the concentration at half-maximal activity (AC50) in assay [8] is 0.0999 µM (active).

With `COc1ccc(C)cc1N`, the outcome in assay [9], in assay [2], in assay [3], in assay [5], in assay [6] and in [10] was inactive. The call in assay [11], in assay [12], in [13], in assay [15], in assay [17] and in [7] was inactive. Also, the outcome in [8] was inactive. The AC50 is 19.3 µM (active) in [14], 36.7 µM (active) in assay [16] and 33.2 µM (active) in assay [18].

As for `COc1ccc(S(=O)(=O)N2C(=O)[C@@](c3ccccc3OC)(N3C[C@H](O)C[C@H]3C(=O)N(C)C)c3cc(Cl)ccc32)c(OC)c1`, the concentration at half-maximal activity (AC50) in [9] was 0.694 µM (active); in assay [2] it was 86.4 µM (active); in assay [6], 79.5 µM (active); in assay [14], 5.43 µM (active); in assay [8], 22.7 µM (active). Moreover, the compound was called inactive in assay [3], in assay [5], in assay [6], in [10], in assay [11] and in assay [12]. The call in assay [13], in assay [15], in assay [16], in [17], in assay [18] and in [7] was inactive.

On to `CCCCN(CCCC)CCCC`, for which the result in assay [1], in assay [2], in assay [3], in assay [4], in [5] and in [6] was inactive. Further, the result in assay [7] and in [8] was inactive.

`CCOC(=O)C(C)(C)Oc1ccc(Cl)cc1`: the call in assay [1], in assay [2], in assay [3], in assay [4], in [6] and in [10] was inactive. Also, the compound was classed as inactive in assay [11], in [7] and in [8].

In the case of `CN[C@H]1CC[C@@H](c2ccc(Cl)c(Cl)c2)c2ccc(S(N)(=O)=O)cc21`, the compound was classed as inactive in assay [9], in assay [1], in assay [3], in [10], in assay [11] and in assay [7]. For the same compound, the compound was classed as inactive in assay [8]. For the same compound, the AC50 in [2] is 12.3 µM (active).

Regarding `CCCCCC(=O)O`, the compound was called inactive in [9], in assay [1], in assay [2], in assay [3], in assay [5] and in assay [6]. The result in [10], in assay [11], in assay [7] and in assay [8] was inactive.

For `CC(=O)OCCOCCOCCOC(C)=O`, the result in [1], in [2], in assay [3], in [4], in assay [5] and in assay [6] was inactive. Moreover, the compound was called inactive in assay [10], in [11], in [7] and in assay [8].

With `CCOc1ccc2c(c1)C(C)=CC(C)(C)N2`, the result in [9], in assay [2], in [3], in assay [5], in [6] and in assay [10] was inactive. The call in [11], in [13], in assay [7] and in assay [8] was inactive. Further, the values for the half-maximal activity concentration (AC50) in assay [14], in assay [15] and in [18] were 2.44 µM (active), 36.4 µM (active) and 16.7 µM (active), respectively.

With `Cc1ccc(C)c(O)c1C`, the compound was called inactive in assay [9], in assay [2], in assay [3], in assay [5], in assay [6] and in assay [10]. The call in assay [11], in [7] and in assay [8] was inactive.

As usually defined, the AC50 is the concentration giving half of the maximal activity seen.
